Laboratory results: PubChem BioAssay
Active and inactive are the calls of the source.

What was measured:
[1] = small molecules captured by biotinylated probe aFSTL3 – biochemical, small-molecule microarray, fluorescence 635/667, stem cell growth factor project, primary screen (AID 1064); details: higher = more signal;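 further: measures binding of the biotinylated anti-FSTL3 antibody to printed compounds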
[2] = binders from COS7 lysate, DM2A8 probe, primary screen, torsin A project, cell lysate, small-molecule microarray, fluorescence 635/667 (AID 1065); details: higher = more signal, COS7 lysate expressing mutant human TOR1A
[3] = small molecules captured by biotinylated probe aFGF2 – biochemical, small-molecule microarray, fluorescence 635/667, stem cell growth factor project, primary screen (AID 1067); details: higher = more signal;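 further: measures binding of biotinylated aFGF2 protein to printed compounds on slides; z-score merges feature fluorescence and signal-to-noise across triplicate slides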
[4] = small molecules captured by biotinylated probe aFGF10 – biochemical, small-molecule microarray, fluorescence 635/667, stem cell growth factor project, primary screen (AID 1071); details: higher = more signal;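 further: score merges 667 nm spot intensity and signal to noise from triplicate slides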
[5] = biological target: Neurogenic locus notch homolog protein 2 (Homo sapiens) (UniProt Q04721); assay: small molecules binding Notch2 protein – biochemical, small-molecule microarray, 635 nm fluorescence, stem cell growth factors, primary screen (AID 1073); details: higher = more signal
[6] = biological target: Pro-neuregulin-1, membrane-bound isoform (Homo sapiens) (UniProt Q02297); assay: small molecules binding neuregulin-1 protein – biochemical, small-molecule microarray, fluorescence 635/667, psychiatric disease protein project, primary screen (AID 1075); details: NRG1 binding, 635 nm fluorescence, higher = more signal;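 further: score combines 667 nm spot fluorescence with signal to noise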
[7] = test system: Neuregulin-1 EGF-like domain; assay: small molecules binding NRG1 EGF domain – biochemical, small-molecule microarray, 635 nm fluorescence, primary screen (AID 1081); details: higher = more signal;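 further: binding of the protein to compounds printed on small-molecule microarray slides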
[8] = FRG1 expression reporter modulators in myotubes – cell-based, C2C12 myotubes, firefly/Renilla luciferase, luminescence, FRG1 inhibition for FSHD, primary screen (AID 1084); details: FRG1 promoter luciferase, higher = more signal, called active from +8 up or from −8 down
[9] = small molecules captured by biotinylated probe aFST – biochemical, small-molecule microarray, fluorescence 635/667, stem cell growth factor project, primary screen (AID 1086); details: higher = more signal;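 further: score merges 667 nm fluorescence with signal-to-noise of each printed compound spot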
[10] = binders of probe aHhip on microarray, primary screen, stem cell growth factor project, biochemical, small-molecule microarray, fluorescence 635/667 (AID 1087); details: higher = more signal;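 further: score merges spot fluorescence at 667nm with spot signal to noise ratio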
[11] = test system: PRMT1 (protein arginine N-methyltransferase 1); assay: small molecules binding arginine methyltransferase PRMT1 – biochemical, small-molecule microarray, 635 nm fluorescence, primary screen (AID 1088); details: higher = more signal;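 further: binding of Prmt1 protein to compounds spotted on small-molecule microarray slides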
[12] = growth effects on S. cerevisiae YJM789 – YJM789 clinical isolate, OD600, 24 h, basal, primary screen (AID 1089); details: higher = more signal, called active from +8 up or from −8 down;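 further: growth of clinical yeast isolate S. cerevisiae YJM 789 seeded 1000 cells per well; test concentration not given here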
[13] = S. pombe growth modifiers, basal conditions – strain 972, OD600, 24 h, no modulator, primary screen (AID 1090);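 further: basal condition with compound alone and no growth modifier present; test concentration not given here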; details: S. pombe 972 growth, higher = more signal, called active from +8 up or from −8 down
[14] = budding yeast growth modifiers under rapamycin – strain BY4716, OD600, 96 h, primary screen (AID 1091); further: test concentration not given here; details: S. cerevisiae BY4716 + rapamycin, higher = more signal, called active from +8 up or from −8 down
[15] = biological target: Torsin-1A-interacting protein 2 (Homo sapiens) (UniProt Q8NFQ8); assay: small molecules binding lysate-expressed LULL1 – cell lysate, human LULL1 lysate, 635/667 nm fluorescence, primary screen (AID 1092); details: small-molecule microarray, hLULL1 lysate binding, 635 nm fluorescence; higher = more signal;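 further: probe is lysate of COS7 cells overexpressing human LULL1; score merges per-feature 667 nm fluorescence with signal-to-noise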
[16] = optical density change of DRC41 E. coli – strain DRC41, OD650, 24 h, E. coli filamentation project, primary screen (AID 1093);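 further: MC1000 strain lacking acrAB efflux and sulA so SOS filamentation is blocked; test concentration not given here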; details: E. coli DRC41 growth, higher = more signal, called active from +8 up or from −8 down
[17] = probe aLefty2 binding to arrayed compounds – biochemical, biotinylated probe, 635/667 nm fluorescence, primary screen (AID 1094); details: small-molecule microarray, higher = more signal;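 further: score merges spot fluorescence near 667 nm with spot signal-to-noise ratio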
[18] = test system: Noggin (protein binding on small-molecule microarray); assay: small molecules binding Noggin protein – biochemical, 635/667 nm fluorescence, primary screen (AID 1095); details: 635 nm fluorescence, higher = more signal;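 further: score merges 667 nm feature fluorescence with signal to noise over triplicate slides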
[19] = biological target: Neurogenic locus notch homolog protein 3 (Homo sapiens) (UniProt Q9UM47); assay: small molecules binding NOTCH3 protein – biochemical, 635/667 nm fluorescence, primary screen (AID 1096); details: small-molecule microarray, 635 nm fluorescence, higher = more signal
[20] = probe aEGFR binding to arrayed compounds – biochemical, biotinylated probe, 635/667 nm fluorescence, primary screen (AID 1097); details: small-molecule microarray, higher = more signal;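 further: probe is a biotinylated anti-EGFR antibody binding compounds printed on slides; score combines fluorescence near 667 nm and signal to noise of each spot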

Sequence of Neurogenic locus notch homolog protein 3 (Homo sapiens) (Q9UM47 whole entry, looked up): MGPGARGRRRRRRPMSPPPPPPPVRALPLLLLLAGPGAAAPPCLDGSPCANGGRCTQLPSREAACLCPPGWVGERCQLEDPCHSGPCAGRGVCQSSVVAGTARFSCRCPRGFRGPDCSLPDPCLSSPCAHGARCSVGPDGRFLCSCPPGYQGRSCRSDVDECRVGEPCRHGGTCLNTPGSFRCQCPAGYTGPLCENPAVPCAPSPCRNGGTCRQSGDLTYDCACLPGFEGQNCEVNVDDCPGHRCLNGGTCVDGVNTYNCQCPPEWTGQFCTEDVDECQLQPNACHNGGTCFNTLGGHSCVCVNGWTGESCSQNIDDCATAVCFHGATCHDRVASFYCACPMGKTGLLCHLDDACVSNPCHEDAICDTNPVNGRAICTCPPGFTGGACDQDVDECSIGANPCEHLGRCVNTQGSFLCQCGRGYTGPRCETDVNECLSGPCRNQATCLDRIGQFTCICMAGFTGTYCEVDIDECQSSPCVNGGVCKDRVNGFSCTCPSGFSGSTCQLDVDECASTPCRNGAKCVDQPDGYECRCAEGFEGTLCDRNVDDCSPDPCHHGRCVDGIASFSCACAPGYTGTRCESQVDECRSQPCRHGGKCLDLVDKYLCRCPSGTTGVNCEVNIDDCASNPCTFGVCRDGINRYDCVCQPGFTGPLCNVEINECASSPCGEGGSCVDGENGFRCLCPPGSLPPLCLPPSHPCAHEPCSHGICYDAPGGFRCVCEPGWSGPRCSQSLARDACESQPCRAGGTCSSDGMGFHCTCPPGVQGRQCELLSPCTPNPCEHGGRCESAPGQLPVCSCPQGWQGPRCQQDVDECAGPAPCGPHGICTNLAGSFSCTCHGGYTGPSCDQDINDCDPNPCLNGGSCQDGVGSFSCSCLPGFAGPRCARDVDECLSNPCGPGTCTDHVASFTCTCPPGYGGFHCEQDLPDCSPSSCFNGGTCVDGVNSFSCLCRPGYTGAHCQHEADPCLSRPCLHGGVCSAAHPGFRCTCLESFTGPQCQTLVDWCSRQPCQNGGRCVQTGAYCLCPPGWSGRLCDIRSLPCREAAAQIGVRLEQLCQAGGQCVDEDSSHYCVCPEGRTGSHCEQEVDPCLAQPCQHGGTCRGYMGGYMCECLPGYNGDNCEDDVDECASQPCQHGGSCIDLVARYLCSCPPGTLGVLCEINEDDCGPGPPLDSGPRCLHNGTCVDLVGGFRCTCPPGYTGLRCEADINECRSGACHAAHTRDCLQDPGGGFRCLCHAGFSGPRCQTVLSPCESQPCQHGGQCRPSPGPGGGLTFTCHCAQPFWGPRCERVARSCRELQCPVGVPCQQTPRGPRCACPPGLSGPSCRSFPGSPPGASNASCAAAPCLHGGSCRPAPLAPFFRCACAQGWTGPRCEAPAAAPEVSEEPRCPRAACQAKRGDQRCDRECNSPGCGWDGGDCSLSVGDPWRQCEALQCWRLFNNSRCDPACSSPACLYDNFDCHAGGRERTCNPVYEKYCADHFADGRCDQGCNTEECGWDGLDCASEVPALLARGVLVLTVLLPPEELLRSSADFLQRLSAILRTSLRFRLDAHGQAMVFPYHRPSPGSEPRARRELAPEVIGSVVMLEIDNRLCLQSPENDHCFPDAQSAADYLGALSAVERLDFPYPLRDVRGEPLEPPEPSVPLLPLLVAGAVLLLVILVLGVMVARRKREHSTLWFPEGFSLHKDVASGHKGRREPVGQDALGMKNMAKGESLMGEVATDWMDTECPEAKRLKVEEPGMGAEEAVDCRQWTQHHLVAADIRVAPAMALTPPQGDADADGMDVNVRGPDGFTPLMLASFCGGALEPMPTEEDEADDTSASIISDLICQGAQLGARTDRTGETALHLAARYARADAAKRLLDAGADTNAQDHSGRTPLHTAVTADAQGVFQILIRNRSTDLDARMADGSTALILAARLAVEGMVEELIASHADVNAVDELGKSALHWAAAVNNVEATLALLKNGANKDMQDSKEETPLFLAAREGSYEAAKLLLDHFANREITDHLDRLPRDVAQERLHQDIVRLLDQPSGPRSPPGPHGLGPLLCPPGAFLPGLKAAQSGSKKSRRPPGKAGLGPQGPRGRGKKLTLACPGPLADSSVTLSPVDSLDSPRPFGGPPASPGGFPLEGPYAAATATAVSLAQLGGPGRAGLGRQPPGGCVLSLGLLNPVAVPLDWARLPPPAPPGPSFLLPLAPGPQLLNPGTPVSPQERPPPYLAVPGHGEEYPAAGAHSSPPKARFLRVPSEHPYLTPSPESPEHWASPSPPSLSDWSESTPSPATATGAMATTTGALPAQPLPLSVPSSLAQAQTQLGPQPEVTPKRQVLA
Sequence of Neurogenic locus notch homolog protein 2 (Homo sapiens) (Q04721 whole entry, looked up, canonical isoform): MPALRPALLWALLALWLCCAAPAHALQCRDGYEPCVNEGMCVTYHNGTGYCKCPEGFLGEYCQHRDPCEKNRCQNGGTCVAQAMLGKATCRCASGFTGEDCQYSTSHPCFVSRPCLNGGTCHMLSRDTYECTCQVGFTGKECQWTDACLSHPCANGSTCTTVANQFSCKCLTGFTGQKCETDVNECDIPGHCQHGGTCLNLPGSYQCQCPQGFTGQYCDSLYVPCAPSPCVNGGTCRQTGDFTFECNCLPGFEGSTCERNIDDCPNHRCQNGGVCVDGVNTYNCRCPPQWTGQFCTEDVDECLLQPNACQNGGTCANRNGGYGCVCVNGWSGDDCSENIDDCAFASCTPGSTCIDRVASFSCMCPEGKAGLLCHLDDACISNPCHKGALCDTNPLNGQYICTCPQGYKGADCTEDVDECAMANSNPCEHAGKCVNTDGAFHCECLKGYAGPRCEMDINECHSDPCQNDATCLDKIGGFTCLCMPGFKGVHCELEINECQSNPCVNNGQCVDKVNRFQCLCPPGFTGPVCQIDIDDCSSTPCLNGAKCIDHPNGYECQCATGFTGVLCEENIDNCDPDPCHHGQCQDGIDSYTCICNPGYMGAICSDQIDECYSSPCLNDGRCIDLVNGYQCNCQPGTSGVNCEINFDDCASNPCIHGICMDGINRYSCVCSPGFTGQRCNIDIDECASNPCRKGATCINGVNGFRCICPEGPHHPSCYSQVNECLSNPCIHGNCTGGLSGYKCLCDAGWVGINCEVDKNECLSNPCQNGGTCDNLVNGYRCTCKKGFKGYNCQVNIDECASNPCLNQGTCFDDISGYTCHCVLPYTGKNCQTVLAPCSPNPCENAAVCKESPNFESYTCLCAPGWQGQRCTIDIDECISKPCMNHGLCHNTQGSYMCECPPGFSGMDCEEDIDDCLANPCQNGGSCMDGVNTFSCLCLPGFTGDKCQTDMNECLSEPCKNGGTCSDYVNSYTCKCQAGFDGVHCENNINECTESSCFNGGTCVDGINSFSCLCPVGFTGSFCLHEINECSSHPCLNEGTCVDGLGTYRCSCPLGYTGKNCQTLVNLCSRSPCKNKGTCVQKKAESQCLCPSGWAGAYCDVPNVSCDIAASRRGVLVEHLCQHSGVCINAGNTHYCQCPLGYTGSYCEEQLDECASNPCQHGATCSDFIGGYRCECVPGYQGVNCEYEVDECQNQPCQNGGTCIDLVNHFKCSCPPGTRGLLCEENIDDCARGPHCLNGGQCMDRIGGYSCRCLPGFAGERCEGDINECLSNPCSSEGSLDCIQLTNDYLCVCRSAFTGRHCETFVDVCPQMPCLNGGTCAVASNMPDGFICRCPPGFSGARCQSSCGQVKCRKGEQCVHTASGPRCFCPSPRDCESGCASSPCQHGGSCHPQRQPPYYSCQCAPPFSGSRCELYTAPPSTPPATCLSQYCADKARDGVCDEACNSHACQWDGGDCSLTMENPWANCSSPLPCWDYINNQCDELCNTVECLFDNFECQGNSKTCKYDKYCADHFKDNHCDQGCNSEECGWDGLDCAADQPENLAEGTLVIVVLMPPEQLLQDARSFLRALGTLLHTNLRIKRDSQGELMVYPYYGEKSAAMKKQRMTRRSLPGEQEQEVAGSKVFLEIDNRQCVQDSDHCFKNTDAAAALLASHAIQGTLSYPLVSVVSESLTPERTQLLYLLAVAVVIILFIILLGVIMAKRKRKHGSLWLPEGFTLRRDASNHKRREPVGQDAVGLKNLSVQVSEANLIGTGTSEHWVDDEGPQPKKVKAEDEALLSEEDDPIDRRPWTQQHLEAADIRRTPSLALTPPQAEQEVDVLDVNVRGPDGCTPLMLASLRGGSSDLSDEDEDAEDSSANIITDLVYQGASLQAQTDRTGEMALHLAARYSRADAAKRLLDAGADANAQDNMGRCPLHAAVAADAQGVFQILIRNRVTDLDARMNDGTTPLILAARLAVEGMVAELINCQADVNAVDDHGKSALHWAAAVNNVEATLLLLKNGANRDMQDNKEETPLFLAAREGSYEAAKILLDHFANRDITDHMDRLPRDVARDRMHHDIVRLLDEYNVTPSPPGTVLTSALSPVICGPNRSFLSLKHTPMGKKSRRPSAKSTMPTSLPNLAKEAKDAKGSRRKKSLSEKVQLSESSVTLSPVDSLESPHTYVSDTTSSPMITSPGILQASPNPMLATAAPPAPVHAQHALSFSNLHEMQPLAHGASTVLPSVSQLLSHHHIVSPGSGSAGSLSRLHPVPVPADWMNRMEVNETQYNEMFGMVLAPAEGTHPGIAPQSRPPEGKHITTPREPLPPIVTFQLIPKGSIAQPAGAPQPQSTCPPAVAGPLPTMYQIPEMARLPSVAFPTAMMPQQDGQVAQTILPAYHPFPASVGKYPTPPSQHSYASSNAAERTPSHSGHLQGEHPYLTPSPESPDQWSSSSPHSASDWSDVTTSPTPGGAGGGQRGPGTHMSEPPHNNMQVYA

**Q.** What does the source list for `COCC(=C=CC[C@@H](O)c1cccc(OCCO)c1)C[C@@H](O)COCc1ccccc1`?
**A.** composite z-score [1]: 0.506; composite z-score [2]: 1.35; composite z-score [3]: 0.0918; composite z-score [4]: 0.718; composite z-score [5]: -0.157; composite z-score [6]: 2.11; composite z-score [7]: 0.974; z-score [8]: -0.631 (inactive); composite z-score [9]: 1.96; composite z-score [10]: -0.169; composite z-score [11]: 0.881; z-score [12]: -1.56 (inactive); z-score [13]: -1.53 (inactive); z-score [14]: -0.592 (inactive); composite z-score [15]: 3.81; z-score [16]: 1.36 (inactive); composite z-score [17]: 0.217; composite z-score [18]: 0.748; composite z-score [19]: 0.0417; composite z-score [20]: 0.19

**Q.** Which results are given for `CN1C(=O)[C@]2(CCC(=O)OC(C)(C)C)N=C(c3ccc(OCCCO)cc3)O[C@@H]2c2ccccc21`?
**A.** composite z-score [1]: 0.229; composite z-score [2]: 0.326; composite z-score [3]: 0.0458; composite z-score [4]: 0.182; composite z-score [5]: 0.428; composite z-score [6]: 1.8; composite z-score [7]: 1.35; z-score [8]: 0.518 (inactive); composite z-score [9]: 0.898; composite z-score [10]: 0.21; composite z-score [11]: 1.55; z-score [12]: 0.494 (inactive); z-score [13]: -0.243 (inactive); z-score [14]: 0.872 (inactive); composite z-score [15]: 3.06; z-score [16]: 0.95 (inactive); composite z-score [17]: 0.0079; composite z-score [18]: 1.9; composite z-score [19]: 1.13; composite z-score [20]: -0.04

**Q.** Which composite z-score [1] does the source give for `C=C(CC1([C@@H](NP(=O)(c2ccccc2)c2ccccc2)[C@H]2C[C@@H]2CCN(C(=O)OCC)S(=O)(=O)c2ccc(C)cc2)CC1)c1ccccc1` here?
**A.** Its composite z-score is 0.0862.

**Q.** What about the composite z-score [2] of the same compound?
**A.** Its composite z-score is -0.163.

**Q.** And the composite z-score [3]?
**A.** Its composite z-score is 0.226.

**Q.** And the composite z-score [4]?
**A.** The composite z-score was 0.821.

**Q.** What about the composite z-score [5] of the same compound?
**A.** The composite z-score was 1.67.

**Q.** And the composite z-score [6]?
**A.** Its composite z-score is 1.38.

**Q.** What about the composite z-score [7] of the same compound?
**A.** Its composite z-score is 1.12.

**Q.** What about the z-score [8] of the same compound?
**A.** Its z-score is 0.894 (inactive).

**Q.** And the composite z-score [9]?
**A.** Its composite z-score is 1.5.

**Q.** What about the composite z-score [10] of the same compound?
**A.** The composite z-score was 0.128.

**Q.** And the composite z-score [11]?
**A.** The composite z-score was -0.362.

**Q.** And the z-score [12]?
**A.** Its z-score is 0.585 (inactive).

**Q.** What about the z-score [13] of the same compound?
**A.** The z-score was 0.722 (inactive).

**Q.** What about the z-score [14] of the same compound?
**A.** The z-score was 3.51 (inactive).

**Q.** What about the composite z-score [15] of the same compound?
**A.** Its composite z-score is 2.98.

**Q.** And the z-score [16]?
**A.** The z-score was -0.926 (inactive).

**Q.** And the composite z-score [17]?
**A.** The composite z-score was 0.502.

**Q.** And the composite z-score [18]?
**A.** Its composite z-score is 0.229.

**Q.** And the composite z-score [19]?
**A.** The composite z-score was 1.02.

**Q.** What about the composite z-score [20] of the same compound?
**A.** Its composite z-score is 0.104.

**Q.** For `CCCC=C(CCC)[C@@H](NC(=O)c1ccco1)c1ccc(C(=O)OC)cc1`, which composite z-score [1] is on record?
**A.** The composite z-score was 0.0801.

**Q.** And the composite z-score [2]?
**A.** Its composite z-score is 0.127.

**Q.** And the composite z-score [3]?
**A.** Its composite z-score is 0.209.

**Q.** And the composite z-score [4]?
**A.** The composite z-score was 0.72.

**Q.** What about the composite z-score [5] of the same compound?
**A.** The composite z-score was 1.52.

**Q.** What about the composite z-score [6] of the same compound?
**A.** Its composite z-score is 1.65.

**Q.** What about the composite z-score [7] of the same compound?
**A.** Its composite z-score is 1.2.

**Q.** And the z-score [8]?
**A.** Its z-score is 0.467 (inactive).

**Q.** What about the composite z-score [9] of the same compound?
**A.** Its composite z-score is 0.594.

**Q.** And the composite z-score [10]?
**A.** Its composite z-score is -0.0507.

**Q.** And the composite z-score [11]?
**A.** Its composite z-score is 0.997.

**Q.** And the z-score [12]?
**A.** The z-score was 1.06 (inactive).

**Q.** And the z-score [13]?
**A.** The z-score was 0.113 (inactive).

**Q.** What about the z-score [14] of the same compound?
**A.** The z-score was 2.22 (inactive).

**Q.** What about the composite z-score [15] of the same compound?
**A.** Its composite z-score is 3.52.

**Q.** And the z-score [16]?
**A.** Its z-score is -0.868 (inactive).

**Q.** What about the composite z-score [17] of the same compound?
**A.** Its composite z-score is 0.198.

**Q.** And the composite z-score [18]?
**A.** The composite z-score was 0.678.

**Q.** What about the composite z-score [19] of the same compound?
**A.** Its composite z-score is 1.06.

**Q.** And the composite z-score [20]?
**A.** The composite z-score was -0.15.

**Q.** With `CCCCN1CC=CC23O[C@@H]4/C=C\CCC(C)OC(=O)C4[C@H]2C(=O)N(C(C)CO)[C@@H]3C1=O` (stereo not given in full) as the compound, how does the composite z-score [1] read?
**A.** Its composite z-score is -0.126.

**Q.** And the composite z-score [2]?
**A.** The composite z-score was -0.248.

**Q.** And the composite z-score [3]?
**A.** The composite z-score was -0.164.

**Q.** And the composite z-score [4]?
**A.** Its composite z-score is -0.0863.

**Q.** What about the composite z-score [5] of the same compound?
**A.** The composite z-score was -0.831.

**Q.** What about the composite z-score [6] of the same compound?
**A.** The composite z-score was -1.

**Q.** What about the composite z-score [7] of the same compound?
**A.** The composite z-score was 0.331.

**Q.** And the z-score [8]?
**A.** The z-score was -0.3 (inactive).

**Q.** What about the composite z-score [9] of the same compound?
**A.** The composite z-score was -0.536.

**Q.** What about the composite z-score [10] of the same compound?
**A.** Its composite z-score is 0.0373.

**Q.** What about the composite z-score [11] of the same compound?
**A.** Its composite z-score is -1.58.

**Q.** What about the z-score [12] of the same compound?
**A.** The z-score was 0.324 (inactive).

**Q.** And the z-score [13]?
**A.** The z-score was -0.944 (inactive).

**Q.** What about the z-score [14] of the same compound?
**A.** Its z-score is 0.316 (inactive).

**Q.** And the composite z-score [15]?
**A.** The composite z-score was -1.13.

**Q.** What about the z-score [16] of the same compound?
**A.** The z-score was -0.182 (inactive).

**Q.** What about the composite z-score [17] of the same compound?
**A.** Its composite z-score is -0.317.

**Q.** What about the composite z-score [18] of the same compound?
**A.** The composite z-score was -0.422.

**Q.** And the composite z-score [19]?
**A.** The composite z-score was -0.878.

**Q.** What about the composite z-score [20] of the same compound?
**A.** Its composite z-score is -0.401.
